Results taken from PubChem BioAssay AID652094 (National Center for Advancing Translational Sciences (NCATS), 2013).
Calls of active or inactive are those of the source.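 How the source made its calls: active means lower glucosylceramide lipid buildup in Gaucher patient macrophages after compound treatment; inactive means the rest.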

Experiment: Extended Characterization of Activators of N370S glucocerebrosidase as a Potential Chaperone Treatment of Gaucher Disease: Quantification of GlcCer accumulation in Gaucher macrophages
Details: Gaucher patient macrophages, GlcCer-BODIPY accumulation fluorescence
Source text: Glucocerebrosidase (GCase) catalyzes the hydrolysis of beta-glucocerebroside (GC) to glucose and ceramide in lysosomes. Mutations in the glucocerebrosidase gene result in Gaucher disease, an autosomal recessive lysosomal storage disorder. Many of the mutations encountered in patients with Gaucher disease are missense alterations that may cause misfolding, decreased stability and/or mistrafficking of this lysosomal protein. […] These inhibitors include iminosugar analogs and other inhibitors that were discovered as part of previous work. However, the enhancement of enzyme activity by the chaperone action of an enzyme inhibitor must be balanced against the direct inhibition of the enzyme. […] In this extended characterization of our probe, we have further characterized the activity of probes in relevant models of Gaucher disease. This assay attempts to quantitate GC concentration in patient-derived macrophages following compound incubation. NIH Chemical Genomics Center [NCGC] NIH Molecular Libraries Probe Production Centers Network [MLPCN] […]
In order to quantify macrophage GlcCer accumulation, erythrocyte ghosts were labeled with N-[11- (dipyrrometheneboron difluoride) undecanoyl]-D-Glucosyl-beta1-1'-D-erythro-sphingosine (C11 TopFluor Glucosyl Ceramide) (Avanti Polar Lipid) for 30 min at 37 degrees C and fluorescence measured at 495/503 nm on a Victor 1420 multi-label counter (PerkinElmer).

**Q.** With `C#Cc1ccc(NC(=O)c2cnn3c(C)cc(C)nc23)cc1` as the compound, how does the outcome read?
**A.** The outcome was “active; decreased”.
